Measurements from PubChem BioAssay (EPA / NIEHS).
“And” between values parts separate entries of the source, which are not always exact repeats. Equal values may be shown once. More than one record can exist for a structure, and the calls need not agree. The source made the active and inactive calls. Rule for the calls: active = hit-call score of the fitted dose curve at least 0.9, where 1 is the maximum; inactive = score below 0.9.

Tests used:
[1] = read-out: Macrophage colony-stimulating factor (MCSF), CSF1 (gene 1435); assay: BSK_hDFCGF_MCSF: BioMAP Diversity Plus: hDFCGF Assay for Macrophage colony-stimulating factor (MCSF) Biomarker Activity (AID 2283060); details: primary human foreskin fibroblasts; actives raise or lower the signal
How it was run: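 M-CSF levels, determined by ELISA, are taken at 24 h after dosing human skin fibroblasts. Responses in either direction are fitted with DMSO serving as the baseline.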

[2] = BSK_hDFCGF_SRB: Viability Assessment in the BioMAP Diversity Plus: hDFCGF Assay (AID 2283061); details: primary human foreskin fibroblasts;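 note: cells exposed to compound for 24 h before the read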
How it was run: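 Cells were dosed with test chemical, cultured 24 h, fixed with 10% TCA, then stained with 0.1% SRB and read at 560 nm. The fibroblasts were human foreskin primary cells, and DMSO served as baseline.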

[3] = read-out: TIMP metallopeptidase inhibitor 1 (TIMP1), TIMP1 (gene 7076); assay: BSK_hDFCGF_TIMP1: BioMAP Diversity Plus: hDFCGF Assay for TIMP metallopeptidase inhibitor 1 (TIMP1) Biomarker Activity (AID 2283062); details: primary human foreskin fibroblasts; actives raise or lower the signal
How it was run: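 Fibroblasts from human foreskin are treated with test chemical and harvested at 24 h. TIMP-1 is quantified by ELISA, and gain or loss of signal is scored against DMSO.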

[4] = read-out: Monokine induced gamma interferon (MIG), CXCL9 (gene 4283); assay: BSK_hDFCGF_MIG: BioMAP Diversity Plus: hDFCGF Assay for Monokine induced gamma interferon (MIG) Biomarker Activity (AID 2283063); details: primary human foreskin fibroblasts; actives raise or lower the signal
How it was run: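 MIG signal, determined by ELISA, reflects 24 h chemical exposure of human skin primary fibroblasts. DMSO serves as negative control and baseline.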

[5] = read-out: Matrix Metallopeptidase 1 (MMP1), MMP1 (gene 4312); assay: BSK_hDFCGF_MMP1: BioMAP Diversity Plus: hDFCGF Assay for Matrix Metallopeptidase 1 (MMP1) Biomarker Activity (AID 2283064); details: primary human foreskin fibroblasts; actives raise or lower the signal
How it was run: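 Primary human foreskin fibroblasts in the hDFCGF system were dosed with test chemical, and MMP1 was measured by ELISA 24 h later. Values come from bidirectional curve fitting against the DMSO baseline.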

[6] = read-out: Vascular cell adhesion molecule 1 (VCAM1), VCAM1 (gene 7412); assay: BSK_hDFCGF_VCAM1: BioMAP Diversity Plus: hDFCGF Assay for Vascular cell adhesion molecule 1 (VCAM1) Biomarker Activity (AID 2283065); details: primary human foreskin fibroblasts; actives raise or lower the signal;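 for AC50: VCAM-1 protein level quantified by ELISA after 24 h chemical exposure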
How it was run: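 Cells are dosed, cultured for 24 h, then VCAM-1 is quantified by ELISA; signal increases and decreases are both fitted relative to DMSO.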

[7] = read-out: Plasminogen activator inhibitor-1 (PAI1), SERPINE1 (gene 5054); assay: BSK_hDFCGF_PAI1: BioMAP Diversity Plus: hDFCGF Assay for Plasminogen activator inhibitor-1 (PAI1) Biomarker Activity (AID 2283066); details: primary human foreskin fibroblasts; actives raise or lower the signal
How it was run: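 Human foreskin fibroblasts in the hDFCGF system were dosed with compound for 24 h; PAI-1 was quantified by ELISA. Bidirectional curve fitting used DMSO as negative control and baseline.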

[8] = read-out: Interferon-gamma inducible Protein 10 (IP10), CXCL10 (gene 3627); assay: BSK_KF3CT_IP10: BioMAP Diversity Plus: KF3CT Assay for Interferon-gamma inducible Protein 10 (IP10) Biomarker Activity (AID 2283068); details: primary human keratinocytes with fibroblasts; actives raise or lower the signal
How it was run: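 ELISA read-out of IP-10 after 24 h chemical dosing of human skin primary co-culture (keratinocytes, foreskin fibroblasts). Gain or loss of signal relative to DMSO, bidirectional curve fit.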

[9] = BSK_KF3CT_SRB: Viability Assessment in the BioMAP Diversity Plus: KF3CT Assay (AID 2283069); details: primary human keratinocytes with fibroblasts
How it was run: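 Human primary keratinocyte plus foreskin fibroblast co-culture exposed to chemicals for 24 h. Total protein measured by 0.1% sulforhodamine B staining after 10% TCA fixation, read at 560 nm; bidirectional fitting versus DMSO baseline.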

[10] = read-out: Interleukin-1 alpha (IL1a), IL1A (gene 3552); assay: BSK_KF3CT_IL1a: BioMAP Diversity Plus: KF3CT Assay for Interleukin-1 alpha (IL1a) Biomarker Activity (AID 2283070); details: primary human keratinocytes with fibroblasts; actives raise or lower the signal
How it was run: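 Human keratinocyte plus foreskin fibroblast primary co-culture, sampled 24 h after chemical dosing. IL-1a measured by ELISA; responses fitted bidirectionally against DMSO baseline (negative control), so gain or loss of signal both count.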

[11] = read-out: TIMP metallopeptidase inhibitor 2 (TIMP2), TIMP2 (gene 7077); assay: BSK_KF3CT_TIMP2: BioMAP Diversity Plus: KF3CT Assay for TIMP metallopeptidase inhibitor 2 (TIMP2) Biomarker Activity (AID 2283071); details: primary human keratinocytes with fibroblasts; actives raise or lower the signal
How it was run: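 Human primary keratinocyte/foreskin fibroblast co-culture dosed with chemical and sampled at 24 h. TIMP-2 levels quantified by ELISA; bidirectional fitting against DMSO negative control as baseline.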

[12] = read-out: Transforming growth factor beta 1 (TGFb1), TGFB1 (gene 7040); assay: BSK_KF3CT_TGFb1: BioMAP Diversity Plus: KF3CT Assay for Transforming growth factor beta 1 (TGFb1) Biomarker Activity (AID 2283072); details: primary human keratinocytes with fibroblasts; actives raise or lower the signal
How it was run: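 Human keratinocyte plus foreskin fibroblast primary co-culture, dosed with chemical for 24 h. TGF-b1 quantified by ELISA. Activity fitted bidirectionally against DMSO negative control as baseline.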

[13] = read-out: C-C motif chemokine 2 (Homo sapiens) (UniProt P13500); assay: BSK_KF3CT_MCP1: BioMAP Diversity Plus: KF3CT Assay for Monocyte Chemoattractant Protein 1 (MCP1/CCL2) Biomarker Activity (AID 2283073); details: primary human keratinocytes with fibroblasts; actives raise or lower the signal
How it was run: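 Keratinocytes and foreskin fibroblasts were co-cultured, dosed with chemical, and sampled 24 h later. MCP-1 was quantified by ELISA, and the endpoint was analyzed with bidirectional fitting using DMSO as negative control.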

[14] = read-out: Matrix Metallopeptidase 9 (MMP9), MMP9 (gene 4318); assay: BSK_KF3CT_MMP9: BioMAP Diversity Plus: KF3CT Assay for Matrix Metallopeptidase 9 (MMP9) Biomarker Activity (AID 2283074); details: primary human keratinocytes with fibroblasts; actives raise or lower the signal;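 for AC50: MMP9 protein level quantified by ELISA in the co-culture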
How it was run: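 Keratinocyte plus foreskin fibroblast human primary skin co-culture was dosed with chemical and MMP-9 was quantified by ELISA 24 h later. Bidirectional curve fitting used DMSO as negative control and activity baseline.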

[15] = read-out: urokinase plasminogen activator (uPA), PLAU (gene 5328); assay: BSK_KF3CT_uPA: BioMAP Diversity Plus: KF3CT Assay for urokinase plasminogen activator (uPA) Biomarker Activity (AID 2283075); details: primary human keratinocytes with fibroblasts; actives raise or lower the signal
How it was run: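 Human keratinocyte plus foreskin fibroblast primary co-culture exposed to chemical for 24 h. uPA levels were quantified by ELISA, and activity was fitted bidirectionally against a DMSO negative-control baseline.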

[16] = read-out: CD40, CD40 (gene 958); assay: BSK_LPS_CD40: BioMAP Diversity Plus: LPS Assay for CD40 Biomarker Activity (AID 2283076); details: primary human HUVEC with PBMC; actives raise or lower the signal
How it was run: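 CD40 signal, measured by ELISA, is fitted in both directions relative to DMSO vehicle. The system is an LPS-driven human vascular primary co-culture of endothelial cells and PBMC, sampled 24 h after compound addition.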

[17] = read-out: Interleukin-8 (IL8), CXCL8 (gene 3576); assay: BSK_LPS_IL8: BioMAP Diversity Plus: LPS Assay for Interleukin-8 (IL8) Biomarker Activity (AID 2283078); details: primary human HUVEC with PBMC; actives raise or lower the signal
How it was run: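 Endothelial cells and PBMC from human donors are co-cultured, treated with chemicals and LPS, then assayed for IL-8 by ELISA after 24 h. Parallel SRB staining (0.1% SRB after 10% TCA fixation, 560 nm) flags cytotoxicity.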

[18] = BSK_LPS_SRB: Viability Assessment in the BioMAP Diversity Plus: LPS Assay (AID 2283079); details: primary human HUVEC with PBMC;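 note: total protein by sulforhodamine B absorbance as a cytotoxicity measure; measured one day after compound addition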
How it was run: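 Overt cytotoxicity was gauged by sulforhodamine B total-protein staining in a primary human vascular endothelial and mononuclear cell co-culture 24 h post-dosing. Activity was fitted in both directions relative to DMSO.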

[19] = read-out: Intercellular Adhesion Molecule 1 (ICAM1), ICAM1 (gene 3383); assay: BSK_KF3CT_ICAM1: BioMAP Diversity Plus: KF3CT Assay for Intercellular Adhesion Molecule 1 (ICAM1) Biomarker Activity (AID 2283067); details: primary human keratinocytes with fibroblasts; actives raise or lower the signal
How it was run: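 Dose the keratinocyte/fibroblast co-culture, wait 24 h, measure ICAM-1 by ELISA, then fit increases or decreases against DMSO. Cytotoxicity is checked in parallel cultures by SRB total-protein staining.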

[20] = read-out: E-selectin (Homo sapiens) (UniProt P16581); assay: BSK_LPS_Eselectin: BioMAP Diversity Plus: LPS Assay for Eselectin Biomarker Activity (AID 2283077); details: primary human HUVEC with PBMC; actives raise or lower the signal
How it was run: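 Signal of E-selectin, detected by ELISA, served as the endpoint; cells were umbilical vein endothelium with PBMC, read 24 h after treatment. DMSO defined baseline, and both increases and decreases were fitted.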

Measured: AC50

Chain of E-selectin (Homo sapiens) (P16581 whole entry, looked up): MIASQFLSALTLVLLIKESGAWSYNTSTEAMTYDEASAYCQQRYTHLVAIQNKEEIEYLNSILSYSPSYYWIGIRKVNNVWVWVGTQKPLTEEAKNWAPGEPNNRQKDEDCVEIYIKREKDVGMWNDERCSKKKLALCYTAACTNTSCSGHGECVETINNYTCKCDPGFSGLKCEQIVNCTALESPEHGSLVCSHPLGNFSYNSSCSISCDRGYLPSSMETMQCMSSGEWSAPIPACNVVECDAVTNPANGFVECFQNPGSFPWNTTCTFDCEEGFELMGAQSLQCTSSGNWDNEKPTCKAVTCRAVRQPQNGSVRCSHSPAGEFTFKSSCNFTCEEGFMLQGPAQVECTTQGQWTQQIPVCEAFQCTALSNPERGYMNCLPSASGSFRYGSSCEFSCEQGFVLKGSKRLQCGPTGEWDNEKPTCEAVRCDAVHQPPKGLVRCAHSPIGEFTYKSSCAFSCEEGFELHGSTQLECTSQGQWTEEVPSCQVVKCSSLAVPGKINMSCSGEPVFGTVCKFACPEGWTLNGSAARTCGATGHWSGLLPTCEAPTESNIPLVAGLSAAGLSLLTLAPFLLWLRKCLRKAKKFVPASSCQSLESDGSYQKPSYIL

CN(C)NC(=O)CCC(=O)O
not listed: [19] | [20]
inactive: all other assays above

CC(C)[C@H](C(=O)O[C@H](C#N)c1cccc(Oc2ccccc2)c1)c1ccc(Cl)cc1
active: [5] 3.97 µM | [17] 5.9 µM
not listed: [8] | [11] | [20]
inactive: all other assays above

COc1cc(OC)nc(Sc2cccc(Cl)c2C(=O)O)n1
not listed: [19] | [20]
inactive: all other assays above

CCCOc1nn(C(=O)NS(=O)(=O)c2ccccc2C(=O)OC)c(=O)n1C
active: [14] 103 nM | [17] 0.907 µM
not listed: [19]
inactive: all other assays above

CC(Oc1cccc(Cl)c1)C(=O)O (centres undefined)
active: [10] 1.15 µM
not listed: [20]
inactive: all other assays above

O=[N+]([O-])c1cc(C(F)(F)F)c(Cl)c([N+](=O)[O-])c1Nc1ncc(C(F)(F)F)cc1Cl
inactive: [3] | [12]
active: [1] 1.17 µM and 6.88 µM | [2] 810 nM and 9.49 µM | [3] 1.12 µM | [5] 1.59 µM and 10.6 µM | [6] 954 nM and 7.64 µM | [7] 859 nM and 9.54 µM | [8] 7.9 µM | [9] 741 nM and 5.95 µM | [10] 867 nM and 6.33 µM | [11] 588 nM and 11.3 µM | [12] 7.7 µM | [13] 1.71 µM and 15.5 µM | [14] 991 nM and 5.6 µM | [15] 1.37 µM and 7.61 µM | [16] 1.44 µM and 6.49 µM | [17] 2.33 µM and 3.94 µM | [18] 2 µM and 3.96 µM

CCOP(=S)(OCC)Oc1ccc2c(C)c(Cl)c(=O)oc2c1
active: [1] 13.6 µM | [5] 5.06 µM | [6] 31.3 µM | [10] 14.4 µM
not listed: [19]
inactive: all other assays above
